Laboratory results: the supplement of paper PMC11417369
In all, about 25,000 sequences were measured (“ln(normalized median fluorescence intensity)”: median about 6.7, highest 2% from about 10 on). Only a selection was taken, and the highest values are over-represented in it overall.

Tested on: PfHDP1 homeodomain (GST-tagged)
Experiment: gcPBM binding intensity (ln(normalized median fluorescence intensity)); higher = stronger DNA binding
Summary of the method: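 GST-tagged P. falciparum DNA-binding domains, expressed in E. coli (about 25 μg on average), were applied for 1 h to an Agilent 4 × 180k array of primer-extended double-stranded 36-bp intergenic genomic probes plus negative controls. The binding buffer was 1× PBS with 1% milk, 0.2 mg/ml BSA, 0.5% salmon testes DNA and 0.03% Triton X-100. Bound protein was detected with Alexa488 anti-GST antibody and scanned at 488 nm. Binding intensity is the highest Masliner-normalised natural-log median intensity across replicate spots of either probe orientation.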

| Sequence | gcPBM binding intensity (ln) |
| --- | --- |
| ATATTTTATTTAATTACACACAATATTGCAATTTGT [CACACA_site669] | 8.74 |
| TTTTTTATTTTATTTTTTTCTGCTTATCCACATTAG [XGTACX_negctrl_site108] | 6.48 |
| TAAATTGGTGCAAAGTGTACATATATATCTTTCCTA [XGTACX_site5458] | 10.4 |
| TACCCTTGCATGTAGGTGCAATTTTTTTTTTTTTTT | 9.32 |
| CATATAGATTTGTTCACACACACACTAAAAAAAAAA [CACACA_site7212] | 6.7 |
| GTTTACATCATTCTGGTGCAAAAAAAAAAAAAAATA | 10.5 |
| TAGTTGCACATGTATACACACAAAAAATATTTTATG [CACACA_site475] | 10.4 |
| ATATTTTACATATTTGCACACATATATTTATATACA [CACACA_site855] | 10.7 |
| ACCACATTTTTTTTTGCATGTTGTTTAAAAAAAGGC [TGCATGCA_site137] | 6.74 |
| TATATATATATATATTGTACTTTATTTTATATATTC [XGTACX_site5697] | 9.11 |
| TATATATATTTATGCACACAAAATATATTATATAAT [CACACA_site5955] | 10.4 |
| ATTAAGTACTAAAAAGTGCAGTTCGGTACTGTGCTT [GTGCAC_site9755] | 6.42 |
| TATGGTTTTAAAAAATGTACGCAAGTGCGTTAATTT [XGTACX_site3945] | 7.62 |
| ATAACATTCTATGTTGCACACAAAGAGAAAAATTTA [CACACA_site9322] | 9.12 |
| TACAAAATAAAAATAATTCTTTCAAAAAATAATAAA [XGTACX_negctrl_site368] | 5.86 |
| ATATATATATAAAGTTGTACATTTTTTATTTTTTCA [XGTACX_site7847] | 8.52 |
| ATAATAATATTATTTTGTACATATGTGCTTATTTAT [XGTACX_site5540] | 7.11 |
| TAATAAAAAAAGTGCACACACATAATATTTATATAT [CACACA_site7548] | 8.75 |
| ATTTATATATCGCCCACACACATGTGATTATTTATA [CACACA_site6905] | 7 |
| TTCCTTTAACCCTGCACACATACATACATTTATATG [CACACA_site3953] | 8.51 |
| TATTTTGAAAAAGTTGCACACAAAATTTAAAAAAAA [CACACA_site8470] | 9.29 |
| GAAATGTGATAATATACACACACGCATATATATATA [CACACA_site4332] | 8.82 |
| TATATATTTCGGTGTGCACACTTTTTATTTTTATCC [CACACA_site1726] | 10.7 |
| CAAATAGCTAGCTGTGCACACAAACATATTTTCCAA [CACACA_site879] | 11 |
| TTACAATAAATTATAGTGCAATATTTTATTTAATAT | 10.6 |
| GGTATAATAATATATAGTACACACAAAAATGGAAGT [XGTACX_site7058] | 7.5 |

| Sequence | gcPBM binding intensity (ln) |
| --- | --- |
| AAATAAAATCATAATGTGCGCATATAAATTTGTAGG [GTGCAC_site9662] | 8.1 |
| TATTTCAAATGTTATGTGCACATATTAATCCTACTT [GTGCAC_site9738] | 10.7 |
| TATGTGTGCAAAAACTGTACACATTAAAGGTATATA [XGTACX_site7627] | 10.3 |
| AAAATATAAATATATTGTACTGTTATATAATAAAAT [XGTACX_site2132] | 6.41 |
| TTATGTCATAAATGCACACATATATAAATACAGATA [CACACA_site4959] | 10.3 |
| GACAAATAATAAAAGGTGCATTATACTTAACAAAAA [GTGCAC_site9624] | 9.69 |
| TAAATGCACATATACACACACCCAATTTTAAGTTTT [CACACA_site7428] | 11.1 |
| TAGTATAATATGAACACACACACACGCACAAAAAAA [CACACA_site7035] | 7.3 |
| ACCCTCATATTATAGACACACACAAAAAAAATAAAA [CACACA_site7941] | 6.66 |
| ATAAATACATATGTGTGTACACATTATATATATATA [XGTACX_site1486] | 9.17 |
| TTCTCTATAAATGCTGCACACACATTTAATTATTTA [CACACA_site8828] | 8.06 |
| ATACGCACACATATATGTACATATTGTATATATATA [XGTACX_site3962] | 8.34 |
| TATTATTTACCTTGCTAGTTCGTTCCAAATTTTATG [XGTACX_negctrl_site197] | 7.19 |
| AACAAATAAAAAAAAATAAAAATAAAAATAAAAAAA [XGTACX_negctrl_site451] | 6.36 |
| ATTGAAAAACCGTTTAGTACATATCATCACGTTTGT [XGTACX_site1295] | 6.04 |
| AAACAATATTCTCAAGTGCAAAAAGAAAAAAGAAAT | 9.37 |
| AACAATTAGAACTTTGCACACTTCTATATATTTTGT [CACACA_site674] | 10.2 |
| CATTATATGATTTATGTGCACATTCATTTATTTTAA | 10.8 |
| CCATTAAGACACATTGCACACGTGCACCCATAGAAA [CACACA_site4388] | 10.2 |
| AAAAGGAACGGACACACACACATATATATATATATA [CACACA_site5894] | 9.45 |
| TATATATATATGTGCACACCAATTGTATGTAATATA [CACACA_site3889] | 10.6 |
| ATATATATATATGCATGTACATATATTTGTTATATC [XGTACX_site3197] | 9.16 |
| TTTTTATATTTTTGCACACATTCTTTACTCTTCAAA [CACACA_site2210] | 10.4 |
| CATATAGTATAAATTTGTACATAAATATATATATAT [XGTACX_site7477] | 8.91 |
| ATATCGTTATTTTTATGTACTAAAATATTTAATTAT [XGTACX_site3516] | 7.03 |
| ATGCATACACTTATATGTACACATTTACATATTATT [XGTACX_site2841] | 6.93 |

| Sequence | gcPBM binding intensity (ln) |
| --- | --- |
| TCCTTTTTTTTTTATGCACACACAATTATACATTCC [CACACA_site9287] | 10.5 |
| TTTTTCTTTATTAGCACACATAATATTATATATGTG [CACACA_site2629] | 7.1 |
| AAAGGTTTGCGTTGTGTGCACAAAATAAATATATAA | 10.6 |
| TTACATACAATTGGTGTGCACATATATATATATATA | 10.3 |
| GTATAAAAATTTAGGAGTACAATATATTTATAATAT [XGTACX_site2127] | 6.5 |
| TATATATATTTTTGTGTGCACTATAATATGAAAATA | 10.3 |
| GGATGCACACAAAAGGGTACATAAGAAAAAAACAGG [XGTACX_site8570] | 9.42 |
| TTTTTTTTTATTATCATGCACACATTTTTTTTTTTT [CACACA_site2254] | 9.1 |
| TTAATTTATTTATGCACACATATATAATTACACATA [CACACA_site4544] | 10.7 |
| TTTATATATAAATATATATATATATATATATATATA [TGCATGCA_negctrl_site121] | 9.28 |
| GAATGCCTTGAAAATAGTACAATTAAGAAAAAATAC [XGTACX_site8002] | 6.53 |
| GCTAAAAGTATATGCACACACATATATATGCACATA [CACACA_site1635] | 11 |
| ATATATATATTTATATGTACATAATATAAAATTTCT [XGTACX_site3720] | 7.7 |
| TGTGCCCAAAATTATGCACACACCTAAAATTAATTT [CACACA_site2914] | 10.5 |
| CAGTTGTTAATTTGTGTGCACCAAATATTATACATA | 10.5 |
| TTATTTACATCAAGTACATGCAGTAAAAAAAAAAAA [TGCATGCA_site351] | 6.41 |
| ATATAACGAATAATTACACACTATAAAAAAAGATCT [CACACA_site2862] | 6.63 |
| TTAATTATCCATTTTGCACACATTTTAAAACATGAA [CACACA_site189] | 10.7 |
| TAGGTCATATTTTTTGCACACAAAAAAAAATATAAA [CACACA_site3380] | 9.79 |
| TAAAGAAACTATTCAACACACGGTCTAATTATTACA [CACACA_site1064] | 6.15 |
| ATTTTTTTATTTTGTGCACACACATAAAAATATATA [CACACA_site762] | 11.4 |
| AAATAAAGAATATAAATACACACTTAAATATATATT [CACACA_site4007] | 6.44 |
| CATATATAAATATGTATGCACTTTAACAAAATGTAT | 7.25 |
| TAGAAATATATAAATTGTACATGTTTGTATAATATA [XGTACX_site2097] | 6.44 |
| AATATTTTAAATATTGCATGCAATGAAAAATGTAAA [TGCATGCA_site139] | 7.73 |
| TGTAATATATGTATTGCACACCTATAACCATTATTT [CACACA_site8422] | 9.86 |

| Sequence | gcPBM binding intensity (ln) |
| --- | --- |
| TTTTTTTTTTTTTTTGCACACACATTGAATTATTAT [CACACA_site198] | 9.13 |
| TTTTTCATATTATACTTTTATATACATATATAAAAA [XGTACX_negctrl_site281] | 6.49 |
| TTTGTGTTGTATTTTTGTACATAAAATAAACTTAAA [XGTACX_site4637] | 6.65 |
| AAAAAAAAAAAATGTGTGCACATTATTTCAACTTAA | 10 |
| TTCATATAATTCATCTGTACATATTGATAGTATGCA [XGTACX_site6386] | 6.29 |
| TTTTTTTTTTTTTTGGTGCGATCTTTTAAATGATCC | 6.48 |
| TATTTTATATTTTATGCACACTTATAAGAAATATGT [CACACA_site5647] | 9.42 |
| TATTTTTGTATATATTTATTCTTATTTTACAGGAAA [TGCATGCA_negctrl_site472] | 6.22 |
| AACTTAAAAAATAAATGTACATAAATATAAACATAT [XGTACX_site2987] | 6.59 |
| AATGTATTAAAATTACGTACATATGCACATTTTATA [XGTACX_site5046] | 8.53 |
| ATCAAAATTGTCATTACACACCTTTATTTTTAGAAT [CACACA_site1813] | 6.6 |
| TATATGTATAGAAAATGTACATATAAATATATATAT [XGTACX_site3420] | 7.94 |
| TTTTTTTTTTTATGTGCACACAAAAGATGCTTATAT [CACACA_site2347] | 10.7 |
| TTGTGGATTTTGTGCGCACACACATGCAAAAAGAAA [CACACA_site1147] | 9.58 |
| ACCCATTTTAATTTAGTGCACATTTTACCTTTATAC | 10.1 |
| TATACCAGTTTTAAAAGTACTTGTGCATAAAAAATA [XGTACX_site4794] | 11 |
| CCATGTCAAACATTTGCACACAAAAAAATAAAAATT [CACACA_site4546] | 9.71 |
| ATATATTTTATACATACACACATATATATATTTTTT [CACACA_site3940] | 6.83 |
| CTATATAAAAAAATTGCACACATAAATATATACATA [CACACA_site8325] | 9.87 |
| TTACATGCTAAAATTTGTACATATATGATAAATATT [XGTACX_site2648] | 6.47 |
| GTTGTTATATAAAATTGTACATAAAAAACAAAATAT [XGTACX_site5313] | 6.8 |
| TTTTGTTATTTTTCAGTGCAATATGATAATAATATA | 9.56 |
| TATATATATATATGTACACACATCAATCATATTAAC [CACACA_site1946] | 9.26 |
| TATATCTTATTTAACACACACAAAGAAAATAGAAAA [CACACA_site3732] | 6.81 |
| GAAAAGCAGATAAATGTGCACATATATGTTTGTATA | 10.8 |
| ATATATATATATATGTGTACACAAAAAATATTATAT [XGTACX_site5741] | 9.26 |
